Screening results: PubChem, several laboratories
sPLA2-III inh = human group III sPLA2 inhibitors, primary screen, biochemical, QFRET, BODIPY PC-A2 liposome substrate | Group 3 secretory phospholipase A2 (Homo sapiens), Q9NZ20 | QFRET BODIPY PC-A2 liposome hydrolysis, fluorescence | inhibition, % at 12.2 µM | 370,000 tested, 0.56% active | AID 743126, 2013;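 active means inhibition above mean plus 3 SD of compounds lying within the high and low control bounds, cut at about 19% in these data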
ARNT TACC3 PPI = disruptors of ARNT/TACC3 protein interaction, primary screen, biochemical, AlphaScreen, single concentration. AlphaScreen His-ARNT PAS-B/GST-TACC3 binding, luminescence; TACC3 fragment carries E629A point mutation. 390,000 tested, 0.66% active. Transforming acidic coiled-coil-containing protein 3 (Homo sapiens), Q9Y6A5. inhibition, % at 9.99 µM;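 active means mean inhibition of replicates at least 50% and at least half of replicates each reaching 50%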
Neddyl block = inhibitors of cullin neddylation, primary screen, biochemical, TR-FRET, uHTS, NAE and Ubc12. NEDD8-conjugating enzyme Ubc12 (Homo sapiens) + NEDD8-activating enzyme E1 regulatory …. inhibition, % at 25 µM. 360,000 tested, 0.58% active. AID 651699, 2012; in the data active means inhibition above about 36%
NadD inh = inhibitors of S. aureus NadD, primary screen, biochemical, colorimetric, uHTS; inhibition, % at 20 µM; 360,000 tested, 0.78% active; purified NadD enzyme, colorimetric absorbance read-out; AID 602399, 2012; Nicotinate-nucleotide adenylyltransferase NadD (Staphylococcus aureus N315); in the data active means inhibition above about 26%
DAGLB inhibitor = DAGLB lipase inhibitors, primary screen, biochemical, fluorescence, HTS | HEK293T DAGLB membrane lysate, EnzChek fluorogenic substrate | inhibition, % at 5.17 µM | 340,000 tested, 0.059% active | Diacylglycerol lipase-beta (Homo sapiens), Q8NCG7; in the data active means inhibition above about 34%
Target sequence (Q8NCG7 whole entry, looked up): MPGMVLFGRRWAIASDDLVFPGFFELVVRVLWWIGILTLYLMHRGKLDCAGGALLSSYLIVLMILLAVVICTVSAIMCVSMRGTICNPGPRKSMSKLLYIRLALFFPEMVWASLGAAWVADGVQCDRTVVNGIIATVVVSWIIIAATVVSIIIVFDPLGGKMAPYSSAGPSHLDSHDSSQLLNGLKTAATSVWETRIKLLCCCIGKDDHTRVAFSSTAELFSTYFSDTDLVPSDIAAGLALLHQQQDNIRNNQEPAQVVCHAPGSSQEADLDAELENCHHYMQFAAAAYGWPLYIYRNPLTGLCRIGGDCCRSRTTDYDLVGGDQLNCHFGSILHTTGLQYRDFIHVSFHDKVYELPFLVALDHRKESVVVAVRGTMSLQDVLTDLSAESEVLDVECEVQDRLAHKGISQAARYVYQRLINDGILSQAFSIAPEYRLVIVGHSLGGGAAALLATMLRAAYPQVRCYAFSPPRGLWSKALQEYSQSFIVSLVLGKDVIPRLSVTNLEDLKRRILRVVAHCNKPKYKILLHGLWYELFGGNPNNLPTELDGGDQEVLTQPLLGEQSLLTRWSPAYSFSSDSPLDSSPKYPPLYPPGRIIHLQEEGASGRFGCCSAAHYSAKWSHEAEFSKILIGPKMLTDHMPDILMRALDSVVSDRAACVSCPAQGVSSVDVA
hGIII sPLA2 conf = human group III sPLA2 inhibitors, confirmation, biochemical, QFRET, triplicate; shares compounds with sPLA2-III inh; recombinant hGIII-sPLA2, BODIPY PC-A2 QFRET fluorescence; inhibition, % at 12.2 µM; 2,000 tested, 34% active; AID 743280, 2014;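 active means mean inhibition across triplicates above the hit cutoff set in the earlier primary screen, cut at about 19% in these data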
535nm interf = 535nm fluorescence optical interference, confirmation, artefact control for HGIII-sPLA2 inhibitor project, biochemical, QFRET; inhibition, % at 12.2 µM; 2,000 tested, 8.5% active; BODIPY FL product fluorescence interference; shares compounds with sPLA2-III inh;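 active means average inhibition above the solvent-only control mean plus 3 SD, cut at about 6% in these data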
BODIPY interf DR = 535nm fluorescence optical interference, dose response, artefact control for HGIII-sPLA2 inhibitor project, biochemical, QFRET | shares compounds with sPLA2-III inh | AID 743455, 2014 | 240 tested, under 10 active | BODIPY FL product fluorescence interference, cell-free | IC50, µM;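 active means IC50 at or below 10 µM; inactive means IC50 above 10 µM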
Of the large screens only hits and unclear results are named; the others gave an inactive call (follow-up assays come after a bar, where shown); ! = a repeat was not active. Sampled rows, rich in hits. Any-hit rate of the full collection: about 2%.

N#Cc1cc(NC2CCCC2)c([N+](=O)[O-])cc1C#N	sPLA2-III inh 25 | hGIII sPLA2 conf inactive | 535nm interf inactive
Cc1cccc(NC(=O)NNC(=O)c2ccc3ccccc3c2O)c1	sPLA2-III inh 29 (not shown: Neddyl block) | hGIII sPLA2 conf 30 | 535nm interf inactive | BODIPY interf DR inactive
CCOc1ccc2c(c1)sc(N)[n+]2Cc1cc(C)cc2cccnc12	none
CCC(=O)N1[C@@H](CO)[C@@H](c2ccc(-c3ccccc3)cc2)[C@@H]1CNC(=O)COC	none (no result: sPLA2-III inh, Neddyl block, NadD inh, DAGLB inhibitor)
O=C(NC(=S)NNC(=O)c1ccccc1O)c1ccc([N+](=O)[O-])cc1	sPLA2-III inh 39 | hGIII sPLA2 conf 29 | 535nm interf inactive | BODIPY interf DR inactive
Cn1c(N=Nc2ccccc2)nc2ccccc21	none
CC[n+]1c(/C=C/c2ccc(N(C)C)cc2)ccc2ccccc21	sPLA2-III inh 25 | hGIII sPLA2 conf 43 | 535nm interf inactive | BODIPY interf DR inactive
Cc1noc(C)c1S(=O)(=O)N(C)C[C@@H]1OCCCC[C@H](C)Oc2ccc(NC(=O)Nc3ccc(F)cc3)cc2C(=O)N([C@H](C)CO)C[C@H]1C	none (no result: sPLA2-III inh, Neddyl block, NadD inh, DAGLB inhibitor)
O=C(C[C@H]1C=C[C@@H](NS(=O)(=O)c2ccccc2F)[C@H](CO)O1)NCCCN1CCOCC1	none (no result: sPLA2-III inh, Neddyl block, NadD inh, DAGLB inhibitor)
Cc1ccc(N2CN(Cc3ccco3)CNC2=S)c(C)c1	sPLA2-III inh 25.3 | hGIII sPLA2 conf inactive | 535nm interf inactive
N#CC(C#N)c1ccnc2ccccc12	sPLA2-III inh 19 (no result: ARNT TACC3 PPI) | hGIII sPLA2 conf inactive | 535nm interf inactive
CCCCSc1nc2c(c(=O)[nH]1)CCC2	sPLA2-III inh 19.7 | hGIII sPLA2 conf inactive | 535nm interf inactive
COc1cccc(C(=O)N2C[C@@H]3[C@H](c4ccccc42)[C@@H](CO)N3Cc2ccccc2Cl)c1	none (no result: sPLA2-III inh, Neddyl block, NadD inh, DAGLB inhibitor)
CCN(CC)c1ccc(/C=N/NC(=O)c2nnn(-c3nonc3N)c2C(C)C)c(O)c1	sPLA2-III inh 23.8 (not shown: Neddyl block) | hGIII sPLA2 conf 45.9 | 535nm interf 7.6
Cc1ccc(-c2nc3ccccc3[nH]2)cc1NC(=O)c1ccc2c(c1)OCO2	none
O=C(NCc1ccccc1)[C@H]1CCCN1C(=O)[C@H]1CCCN1C(=O)c1ccc(Cl)cc1	sPLA2-III inh 22 (no result: ARNT TACC3 PPI, Neddyl block, NadD inh, DAGLB inhibitor) | hGIII sPLA2 conf inactive | 535nm interf inactive
CCCCCCN1CCN(C2CN(Cc3cn(CCCC(=O)OC)nn3)S(=O)(=O)C2)CC1 (configuration not stated)	sPLA2-III inh 20.6 (no result: ARNT TACC3 PPI, DAGLB inhibitor) | hGIII sPLA2 conf inactive | 535nm interf inactive
COc1ccc(-n2c(-c3ccc(Cl)cc3)c[nH]c2=S)cc1	sPLA2-III inh 22 | hGIII sPLA2 conf 29 | 535nm interf inactive
COc1ccccc1-c1cn(CC[C@H]2CC[C@H](NC(=O)c3cnccn3)[C@H](CO)O2)nn1	none (no result: sPLA2-III inh, Neddyl block, NadD inh, DAGLB inhibitor)
O=C(CN1c2ccccc2Sc2ccccc21)NNC(=S)Nc1ccc(Cl)cc1	sPLA2-III inh 28 | hGIII sPLA2 conf inactive | 535nm interf 18
CC1CCN(CCCCOc2ccc(Br)cc2)CC1	sPLA2-III inh 20 | hGIII sPLA2 conf inactive | 535nm interf inactive
CCOC(=O)N1CCN(S(=O)(=O)c2ccc(C(=O)NNc3nc4c(C)cc(C)cc4s3)cc2)CC1	sPLA2-III inh 60 (no result: ARNT TACC3 PPI, DAGLB inhibitor) | hGIII sPLA2 conf 45 | 535nm interf inactive | BODIPY interf DR inactive
COc1ccc(NS(=O)(=O)c2cc(NC(=O)CCNC(C)=O)ccc2N2CCCCC2)cc1	none
CCCCOc1ccc(C(C)NC(=O)C2CCCN(S(=O)(=O)CCC)C2)cc1 (configuration not stated)	sPLA2-III inh 19.5 | hGIII sPLA2 conf inactive | 535nm interf inactive
CN1CCN(C(=O)C[C@H]2C[C@@H]3c4cc(NC(=O)c5cccnc5)ccc4O[C@@H]3[C@@H](CO)O2)CC1	none (no result: sPLA2-III inh, Neddyl block, NadD inh, DAGLB inhibitor)
CN(C)S(=O)(=O)c1ccc(Cl)c(C(=O)NCCNC(=O)c2cc(S(=O)(=O)N(C)C)ccc2Cl)c1	sPLA2-III inh 21 | hGIII sPLA2 conf inactive | 535nm interf inactive
O=C(C[C@@H]1CC[C@H](NC(=O)Nc2cc(F)ccc2F)[C@@H](CO)O1)NCCCN1CCOCC1	none (no result: sPLA2-III inh, Neddyl block, NadD inh, DAGLB inhibitor)
N/C(=N\OC(=O)CCC1CCCC1)c1cccc([N+](=O)[O-])c1	sPLA2-III inh 20.8 | hGIII sPLA2 conf inactive | 535nm interf inactive
CN1CCN(C(=O)c2ccc3c(=O)n(Cc4ccco4)c(=S)[nH]c3c2)CC1	none
O=C(Nc1csnn1)c1csnn1	sPLA2-III inh 20 | hGIII sPLA2 conf inactive | 535nm interf inactive
COc1cc(OC)c2c(-c3ccccc3)cc(=O)oc2c1C(CCN1CCN(c2ccccc2)CC1)c1ccc(N(C)C)cc1 (configuration not stated)	none
O=C(Nc1nc2ccccc2[nH]1)c1cc(F)cc(F)c1	sPLA2-III inh 24 | hGIII sPLA2 conf 21 | 535nm interf inactive
C[C@H](CO)N1C[C@H](C)[C@H](CN(C)C(=O)c2ccncc2)Oc2ncc(C3=CCCC3)cc2C1=O	none (no result: sPLA2-III inh, Neddyl block, NadD inh, DAGLB inhibitor)
CCOC(=O)c1ccc(NC(=S)Nc2cccc(N)n2)cc1	sPLA2-III inh 22 | hGIII sPLA2 conf 22 | 535nm interf inactive
CC(C)NC(=O)Nc1ccc2c(c1)CC(=O)N([C@@H](C)CO)C[C@@H](C)[C@H](CN(C)C(=O)NC(C)C)O2	none (no result: sPLA2-III inh, Neddyl block, NadD inh, DAGLB inhibitor)
COC(=O)c1ccc2c(c1)NC(=O)C1CCCN21 (configuration not stated)	none (no result: sPLA2-III inh, ARNT TACC3 PPI, DAGLB inhibitor)
COc1ccc(Cl)cc1C(Nc1cccnc1)c1ccc2cccnc2c1O (configuration not stated)	sPLA2-III inh 31, NadD inh 40 | hGIII sPLA2 conf 35 | 535nm interf inactive | BODIPY interf DR inactive
NS(=O)(=O)c1ccc(-c2ccc(/C=N/NC(=O)c3ccc([N+](=O)[O-])cc3)o2)cc1	none
COc1ccc(-c2cnc3c(c2)C(=O)N([C@@H](C)CO)C[C@H](C)[C@@H](CN(C)C(=O)CN(C)C)O3)cc1	none (no result: sPLA2-III inh, Neddyl block, NadD inh, DAGLB inhibitor)
CN(C)c1ccnc(Nc2ccccc2)c1C#N	none (no result: ARNT TACC3 PPI, DAGLB inhibitor)
C/C(=N/NC(=O)CN(c1ccccc1)S(=O)(=O)c1ccccc1)c1ccccc1O	sPLA2-III inh 23.6 | hGIII sPLA2 conf inactive | 535nm interf inactive
